# According to PubChem BioAssay (NCATS):
# Inconclusive results are not listed. A call without a number means that no potency is given here. Values without a mark were called inactive. Activity calls are given as the source filed them. Calls come from the whole dose curve; as a rule, active = well fitted curve in the direction sought with a large enough effect; inconclusive = small, poorly fitted or top-dose-only effect, or another doubt; inactive = no such curve, though single readings can be large; an effect the other way counts as inactive or inconclusive.
# Experiments:
# MKL-2 = assay: qHTS assay to identify novel small-molecules to repurpose for Merkel cell carcinoma treatment (AID 1296009); conditions: MCC and control cell lines, CellTiter-Glo viability, 72 h; series mostly up to 46 µM; note: nearly all actives have a fitted effect of over 60% in size
# Procedure, shortened: (§1)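 Luminescence from CellTiter-Glo, read 10 min after addition at room temperature, reported viability following a 72 hr, 37 degree celsius treatment with NPC or MIPE compounds in titration; values normalized to plate controls.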
# UISO = assay: as above; conditions: MCC and control cell lines, CellTiter-Glo viability, 72 h; series mostly up to 46 µM
# Procedure, shortened: as §1
# WaGa = assay: as above; conditions: MCC and control cell lines, CellTiter-Glo viability, 72 h; series mostly up to 46 µM
# Procedure, shortened: as §1
# C33A = assay: Primary qHTS to identify gynecologic anti-cancer compounds using libraries of approved drugs and bioactive compounds (AID 1345084); conditions: Gynecologic cancer cell panel viability, ATPlite luminescence, 48 h; series mostly up to 57.5 µM; note: nearly all actives have a fitted effect of over 55% in size
# Procedure, shortened: (§2)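 ATP-based viability (ATPlite), 1,000 cells/well, 16 h pre-incubation, 48 h compound at 37 C, 5% CO2, 15 min RT before read.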
# CAOV3 = assay: as above; conditions: Gynecologic cancer cell panel viability, ATPlite luminescence, 48 h; series mostly up to 57.5 µM
# Procedure, shortened: as §2
# CASKI = assay: as above; conditions: Gynecologic cancer cell panel viability, ATPlite luminescence, 48 h; series mostly up to 57.5 µM
# Procedure, shortened: as §2
# Es-2 = assay: as above; conditions: Gynecologic cancer cell panel viability, ATPlite luminescence, 48 h; series mostly up to 57.5 µM
# Procedure, shortened: as §2
# HeLa = assay: as above; conditions: Gynecologic cancer cell panel viability, ATPlite luminescence, 48 h; series mostly up to 57.5 µM
# Procedure, shortened: as §2
# Hek293T = assay: as above; conditions: Gynecologic cancer cell panel viability, ATPlite luminescence, 48 h, control line for the selectivity index; series mostly up to 57.5 µM
# Procedure, shortened: as §2
# JEG-3 = assay: as above; conditions: Gynecologic cancer cell panel viability, ATPlite luminescence, 48 h; series mostly up to 57.5 µM
# Procedure, shortened: as §2
# OV90 = assay: as above; conditions: Gynecologic cancer cell panel viability, ATPlite luminescence, 48 h; series mostly up to 57.5 µM
# Procedure, shortened: as §2
# PA-1 = assay: as above; conditions: Gynecologic cancer cell panel viability, ATPlite luminescence, 48 h; series mostly up to 57.5 µM
# Procedure, shortened: as §2
# SKOV3 = assay: as above; conditions: Gynecologic cancer cell panel viability, ATPlite luminescence, 48 h; series mostly up to 57.5 µM
# Procedure, shortened: as §2
# Tov-21-G = assay: as above; conditions: Gynecologic cancer cell panel viability, ATPlite luminescence, 48 h; series mostly up to 57.5 µM
# Procedure, shortened: as §2
# Tov112D = assay: as above; conditions: Gynecologic cancer cell panel viability, ATPlite luminescence, 48 h; series mostly up to 57.5 µM
# Procedure, shortened: as §2
# [1] = qHTS assay to identify inhibitors of the type 1 interferon - major histocompatibility complex class I in skeletal muscle: Counter screen cell viability and HiBit confirmation (AID 1347412); conditions: iHSKM muscle cells + IFN-b, HiBiT or CellTiter-Glo, 24 h; note: nearly all actives have a fitted effect of over 60% in size
# Procedure, shortened: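 After 24 h with human IFN-beta (4 ng/ml) and compound titrations (top 46 uM final, 1:3, 12 points), HLA-B HiBit myoblasts were lysed for either Nano-Glo HiBiT luminescence or CellTiter Glo viability on paired plates.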
# [2] = Drug repurposing screens with cells derived from glioblastoma tumor samples (AID 1345199); conditions: GBM patient neurospheres viability, ATP luminescence, 48 h; note: nearly all actives have a fitted effect of over 40% in size
# Procedure, shortened: (§3)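 Primary testing used CD133+ neurospheres from four GBM patients, seven concentrations, 48 h exposure and ATP-based viability; confirmation added three slower-growing patient lines.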
# astro = assay: as above; conditions: viability, ATP luminescence, 48 h; series mostly up to 45.9 µM
# Procedure, shortened: as §3
# Potency is the fitted concentration of half-maximal effect.
smiles,measurement,setting,value
Cc1ccc([N+](=O)[O-])[c]2c1[O][Hg]2,Potency,MKL-2,0.0422 µM (active)
same,Potency,UISO,0.335 µM (active)
same,Potency,WaGa,0.335 µM (active)
same,Potency,C33A,4.47 µM (active)
same,Potency,CAOV3,6.31 µM (active)
same,Potency,CASKI,7.94 µM (active)
same,Potency,Es-2,5.62 µM (active)
same,Potency,HeLa,20 µM (active)
same,Potency,Hek293T,5.62 µM (active)
same,Potency,JEG-3,3.55 µM (active)
same,Potency,OV90,12.6 µM (active)
same,Potency,PA-1,2.82 µM (active)
same,Potency,SKOV3,3.98 µM (active)
same,Potency,Tov-21-G,2 µM (active)
same,Potency,Tov112D,5.62 µM (active)
same,Potency,[1]; HiBiT,6.25 µM (active)
same,Potency,[1]; Viability,14 µM (active)
Cc1nc2ccccc2c(=O)n1-c1ccccc1Cl,Potency,MKL-2,inactive
same,Potency,UISO,inactive
same,Potency,WaGa,inactive
same,Potency,C33A,inactive
same,Potency,CAOV3,inactive
same,Potency,Es-2,inactive
same,Potency,HeLa,inactive
same,Potency,Hek293T,inactive
same,Potency,JEG-3,inactive
same,Potency,OV90,inactive
same,Potency,PA-1,inactive
same,Potency,SKOV3,inactive
same,Potency,Tov-21-G,inactive
same,Potency,Tov112D,inactive
same,"activity, negative = cell killing","[2]; at 91.6 µM (top of the series), tumour line B",-7.8%
same,"activity, negative = cell killing","[2]; at 91.6 µM (top of the series), tumour line D",-27.3%
same,Potency,[2]; tumour line A,39.8 µM (active)
same,Potency,astro,inactive
ClC1=C(Cl)C2(Cl)C(CBr)CC1(Cl)C2(Cl)Cl (stereo not drawn),Potency,MKL-2,inactive
same,Potency,UISO,inactive
same,Potency,WaGa,inactive
same,Potency,C33A,inactive
same,Potency,CAOV3,inactive
same,Potency,CASKI,inactive
same,Potency,Es-2,inactive
same,Potency,HeLa,inactive
same,Potency,Hek293T,inactive
same,Potency,JEG-3,inactive
same,Potency,OV90,inactive
same,Potency,PA-1,inactive
same,Potency,SKOV3,inactive
same,Potency,Tov-21-G,inactive
same,Potency,Tov112D,inactive
same,Potency,astro,inactive
CCCC[N+]1(C)[C@@H]2CC(OC(=O)[C@H](CO)c3ccccc3)C[C@H]1[C@@H]1O[C@@H]12 (stereo partly drawn),Potency,MKL-2,inactive
same,Potency,UISO,inactive
same,Potency,WaGa,inactive
same,Potency,C33A,inactive
same,Potency,CAOV3,inactive
same,Potency,CASKI,inactive
same,Potency,Es-2,inactive
same,Potency,HeLa,inactive
same,Potency,Hek293T,inactive
same,Potency,JEG-3,inactive
same,Potency,OV90,inactive
same,Potency,PA-1,inactive
same,Potency,SKOV3,inactive
same,Potency,Tov-21-G,inactive
same,Potency,Tov112D,inactive
same,"activity, negative = cell killing","[2]; at 45.9 µM (top of the series), tumour line B",-7.47%
same,Potency,astro,inactive
